From PubChem BioAssay (Tox21)
Unmarked numbers belong to inactive results. Inconclusive results are not listed. Entries that show only a call come without a potency. Calls of active or inactive are those of the source. Unless noted, calls follow the shape of the dose curve; as a rule, active = well fitted curve in the direction sought with a large enough effect in the repeat runs; inconclusive = weak or mixed curves; inactive = no such curve, though single readings can be large; an effect the other way counts as inactive or inconclusive.

Tests used:
[1] = qHTS assay to identify small molecule agonists of the hypoxia (HIF-1) signaling pathway - cell viability counter screen (AID 1224844; calls by dose curve; also: nearly all actives have a fitted effect of over 50% in size)
How it was run: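 Luminescent ATP content (CellTiter-Glo, 30 min, room temperature) served as the viability measure in HRE-bla ME-180 cells exposed to compounds for 17 hrs in low-serum medium (0.5% dialyzed FBS).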

[2] = qHTS assay to identify small molecule agonists of H2AX (AID 1224845; active = well fitted activation curve with a large enough effect in the signal ratio in the repeat runs, not every such curve was filed as active; the % refers to the signal ratio)
How it was run: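 Phospho-H2AX Ser139 measured by HTRF (ex 320 nm; em 665 and 620 nm) after 24 hr antibody incubation. Compounds, 15 concentrations, 0.76% DMSO, were applied to CHO-K1 cells for 3hr at 37C before lysis.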

[3] = qHTS assay to identify small molecule agonists of H2AX - cell viability counter screen (AID 1224847; calls by dose curve;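 also: wild-type CHO-K1 cells; top concentration of the series differs between compounds; nearly all actives have a fitted effect of over 30% in size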)
How it was run: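 After overnight plating of 1000 CHO-K1 cells per well, a 15-concentration compound series was applied for 3 hr at 37C. Luminescence from CellTiter-Glo, read following 30 min at room temperature, reflected cell viability.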

[4] = qHTS RealTime-Glo MT Cell Viability Assay in HepG2 cells - 24 hour (AID 1224867); also: nearly all actives have a fitted effect of over 50% in size
How it was run: (§1)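 Real-time, nonlytic viability: 600 HepG2 cells/well mixed with NanoLuc enzyme plus prosubstrate; 5 h settle, compound (DMSO) added by pintool; luminescence monitored over 40 h at 37 C.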

[5] = qHTS RealTime-Glo MT Cell Viability Assay in HEK293 cells - 32 hour (AID 1224868); also: nearly all actives have a fitted effect of over 50% in size; also: potency is read from the fitted curve at half-maximal effect
How it was run: (§2)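 Cells + reagent dispensed (600 cells/well, HEK293) → 5 h at 37 C/5% CO2 → 23 nL compound in DMSO pinned → 40 h at 37 C → luminescence read at 0, 8, 16, 24, 32, 40 h.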

[6] = A CellTox Green Cytotoxicity Assay to monitor cytotoxicity in HEK293 cells - 0 hour (AID 1224869); also: nearly all actives have a fitted effect of over 50% in size
How it was run: (§3)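 Each value comes from one timepoint of a single continuous run in which HEK293 cells with CellTox Green were exposed to compound for up to 40 h at 37 C, dye fluorescence rising with cell death.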

[7] = qHTS RealTime-Glo MT Cell Viability Assay in HepG2 cells - 40 hour (AID 1224870); also: nearly all actives have a fitted effect of over 50% in size
How it was run: (§4)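 Real-time viability: cells seeded at 600 per well together with NanoLuc and cell-permeant prosubstrate, compounds added after 5 h incubation. Luminescence tracked at 0, 8, 16, 24, 32 and 40 h of exposure.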

[8] = A CellTox Green Cytotoxicity Assay to monitor cytotoxicity in HEK293 cells - 40 hour (AID 1224871); also: nearly all actives have a fitted effect of over 45% in size
How it was run: as §3

[9] = qHTS RealTime-Glo MT Cell Viability Assay in HEK293 cells - 16 hour (AID 1224872)
How it was run: as §2

[10] = qHTS RealTime-Glo MT Cell Viability Assay in HepG2 cells - 8 hour (AID 1224873); also: nearly all actives have a fitted effect of over 55% in size
How it was run: as §4

[11] = qHTS RealTime-Glo MT Cell Viability Assay in HEK293 cells - 40 hour (AID 1224874); conditions: RealTime-Glo luminescence; max response: active compounds read low; also: nearly all actives have a fitted effect of over 50% in size
How it was run: (§5)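 qHTS format; HEK293 cells with NanoLuc/prosubstrate reagent, 37 C/5% CO2 for 5 h pre-dosing; compounds 23 nL in DMSO; luminescence at each time point reflects viable cells.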

[12] = A CellTox Green Cytotoxicity Assay to monitor cytotoxicity in HEK293 cells - 24 hour (AID 1224875); also: nearly all actives have a fitted effect of over 45% in size
How it was run: as §3

[13] = A CellTox Green Cytotoxicity Assay to monitor cytotoxicity in HepG2 cells - 16 hour (AID 1224876); also: nearly all actives have a fitted effect of over 45% in size
How it was run: (§6)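 Continuous culture of HepG2 cells with a membrane-impermeant DNA dye; rising fluorescence marks dead cells. Compound exposure lasted up to 40 h at 37 C, with reads every 8 h from 0 h.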

[14] = qHTS RealTime-Glo MT Cell Viability Assay in HepG2 cells - 32 hour (AID 1224877); also: nearly all actives have a fitted effect of over 55% in size
How it was run: as §1

[15] = A CellTox Green Cytotoxicity Assay to monitor cytotoxicity in HepG2 cells - 24 hour (AID 1224878); also: nearly all actives have a fitted effect of over 45% in size; also: potency is read from the fitted curve at half-maximal effect
How it was run: as §6

[16] = qHTS RealTime-Glo MT Cell Viability Assay in HEK293 cells - 0 hour (AID 1224880)
How it was run: as §5

[17] = qHTS assay to identify small molecule agonists of the estrogen related receptor (ERR) signaling pathway from Tox21 library (AID 1224849; calls by dose curve; also: nearly all actives have a fitted effect of over 15% in size); conditions: ERR reporter cell line, ONE-Glo luciferase, 18 h; at 92.4 µM (top of the series) unless noted
How it was run: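 We plated ERR reporter cells, waited 6 h, added compounds in DMSO by pin tool and incubated them 18 h at 37 C. ONE-Glo was then added and luminescence read after 30 min.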

[18] = A CellTox Green Cytotoxicity Assay to monitor cytotoxicity in HepG2 cells - 40 hour (AID 1224879); also: nearly all actives have a fitted effect of over 40% in size
How it was run: as §6

[19] = qHTS assay to identify small molecule antagonists of the estrogen related receptor (ERR) signaling pathway from Tox21 library (AID 1224848); also: nearly all actives have a fitted effect of over 50% in size
How it was run: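 Antagonist-mode screen of the Tox21 10K library in an NTP-provided ERR reporter cell line; 18 h compound exposure at 37 C, luminescence measured with ONE-Glo.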

[20] = qHTS assay to identify small molecule agonists of the hypoxia (HIF-1) signaling pathway (AID 1224846; active = well fitted activation curve with a large enough effect in the signal ratio in the repeat runs, not every such curve was filed as active; the % refers to the signal ratio)
How it was run: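 Measured by blue/green FRET after loading CCF4-AM: beta-lactamase expressed from a hypoxia response element in ME-180 cells. Test agents were delivered in DMSO and left 17 hrs; cells had been plated 5 hrs earlier in low-serum (0.5% dialyzed FBS) medium.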

| Structure (SMILES) | Potency [1] | Potency [2] | Potency [3] | Potency [4] | Potency [5] | Potency [6] | Potency [7] | Potency [8] | Potency [9] | outcome [10] | max response [11] [%] | Potency [12] | Potency [13] | Potency [14] | Potency [15] | outcome [16] | activity change, positive = activation [17] | Potency [18] | Potency [19] | outcome [20] |
| --- | --- | --- | --- | --- | --- | --- | --- | --- | --- | --- | --- | --- | --- | --- | --- | --- | --- | --- | --- | --- |
| CN1CCN(N)CC1 | inactive | inactive | inactive | inactive | inactive | inactive | inactive | inactive | inactive | inactive | 5.85 | inactive | inactive | inactive | inactive | inactive | – | – | – | – |
| C[C@]12CCC(=O)C=C1CC[C@@H]1[C@@H]2CC[C@@]2(C)[C@H]1CC[C@]2(O)C(=O)CO | inactive | inactive | inactive | inactive | inactive | inactive | inactive | inactive | inactive | inactive | – | inactive | inactive | inactive | inactive | inactive | -16% [at 42.5 µM] | inactive | – | – |
| CC(=O)Oc1cc(C(C)C)c(OCCN(C)C)cc1C | inactive | inactive | inactive | inactive | – | inactive | inactive | inactive | – | inactive | – | inactive | inactive | inactive | inactive | inactive | – | inactive | – | – |
| NC/C=C/C(=O)O | inactive | inactive | inactive | – | inactive | inactive | inactive | inactive | inactive | inactive | – | inactive | – | inactive | inactive | – | 6.36% [at 42.5 µM] | inactive | inactive | – |
| CC(CNC1CCCCC1)OC(=O)c1ccccc1 (centres undefined) | inactive | inactive | inactive | inactive | inactive | inactive | inactive | inactive | inactive | inactive | -9.26 | inactive | inactive | inactive | inactive | inactive | – | – | inactive | – |
| Cc1ccc(C(C)C)cc1O | inactive | inactive | – | inactive | inactive | – | inactive | – | inactive | inactive | -12 | inactive | – | inactive | – | inactive | – | – | – | inactive |
| CC1=C(CC(=O)O)c2cc(F)ccc2/C1=C\c1ccc(S(C)(=O)=O)cc1 | inactive | inactive | inactive | inactive | inactive | inactive | inactive | inactive | inactive | inactive | 8.4 | inactive | inactive | inactive | inactive | inactive | – | inactive | inactive | – |
| CC(C)(CO)[C@@H](O)C(=O)NCCC(=O)O | inactive | inactive | inactive | – | inactive | inactive | inactive | inactive | inactive | inactive | 4.63 | inactive | inactive | – | inactive | inactive | – | inactive | inactive | – |
| c1ccc(CN(CC2=NCCN2)c2ccccc2)cc1 | inactive | inactive | inactive | inactive | inactive | inactive | inactive | inactive | inactive | inactive | -19.9 | inactive | – | inactive | inactive | inactive | – | inactive | inactive | – |
| CC(=O)O[C@H]1CC[C@@]2(C)C(=CC[C@@H]3[C@@H]2CC[C@]2(C)C(C(C)=O)=CC[C@@H]32)C1 | inactive | inactive | – | – | – | inactive | inactive | inactive | inactive | inactive | -20.5 | inactive | inactive | inactive | inactive | inactive | – | inactive | – | inactive |
| CCCCOc1cc(C(=O)NCCN(CC)CC)c2ccccc2n1 | inactive | inactive | inactive | inactive | 21.3 µM (active) | inactive | inactive | – | – | inactive | – | inactive | – | inactive | 21.3 µM (active) | inactive | – | – | – | – |
| CCC(=O)O[C@]1(C(=O)SCF)[C@H](C)C[C@H]2[C@@H]3C[C@H](F)C4=CC(=O)C=C[C@]4(C)[C@@]3(F)[C@@H](O)C[C@@]21C | inactive | inactive | inactive | inactive | inactive | inactive | inactive | inactive | inactive | inactive | – | inactive | inactive | inactive | inactive | inactive | -0.0041% [at 42.5 µM] | inactive | inactive | – |
| COc1ccccc1OCC(O)COC(N)=O (centres undefined) | inactive | inactive | inactive | inactive | inactive | inactive | inactive | inactive | inactive | inactive | 12.1 | inactive | – | inactive | inactive | inactive | 6.93% [at 42.5 µM] | inactive | inactive | – |
| COc1cc(Cl)ccc1Cl | inactive | inactive | – | inactive | inactive | inactive | inactive | – | inactive | inactive | -0.591 | – | – | inactive | inactive | inactive | – | inactive | – | inactive |
| OCCN(CCO)c1ccccc1 | inactive | inactive | – | – | inactive | – | inactive | inactive | inactive | inactive | 1.89 | inactive | inactive | inactive | inactive | inactive | – | inactive | – | inactive |
